From PubChem BioAssay (EPA / NIEHS)
Calls of active or inactive are those of the source. How the source made its calls: active means hit-call score of the fitted dose curve at least 0.9, where 1 is the maximum; inactive means score below 0.9.

What was measured:
Settings in all cases: mRNA level, 48 h; actives raise or lower the signal
[1] = read-out: adenosine kinase (ADK) gene, ADK (gene 132); assay: LTEA_HepaRG_ADK: Life Technologies and Expression Analysis (LTEA) Assay for adenosine kinase (ADK) gene using HepaRG (AID 2283471)
Method in brief: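 ADK expression quantified by qRT-PCR, normalised to three housekeeping genes, after 48 h exposure of HepaRG cells to eight concentrations (top 100 uM, half-log steps, duplicate, 0.5% DMSO). Up- or down-regulation fitted relative to vehicle.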

[2] = read-out: Alpha-fetoprotein (AFP) gene, AFP (gene 174); assay: LTEA_HepaRG_AFP: Life Technologies and Expression Analysis (LTEA) Assay for Alpha-fetoprotein (AFP) gene using HepaRG (AID 2283472)
Method in brief: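 HepaRG, single lot; 48 h post-plating -> serum-free induction medium; cpd 8-pt, 100 uM top, half-log, 0.5% DMSO, duplicate, 48 h. RNA -> qRT-PCR AFP, norm ACTB/GAPDH/POLR2A. Bidirectional fit vs DMSO.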

[3] = read-out: BCL2L11 (gene 10018); assay: LTEA_HepaRG_BCL2L11: Life Technologies and Expression Analysis (LTEA) Assay for Bcl-2 (BCL2L11) gene using HepaRG (AID 2283473)
Method in brief: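 Differentiated human HepaRG cells in serum-free induction medium were exposed in duplicate for 48 h to eight concentrations (top 100 uM, half-log steps, 0.5% DMSO). BCL2L11 mRNA was quantified by TaqMan qRT-PCR, normalized to ACTB/GAPDH/POLR2A, bidirectional fit versus DMSO.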

[4] = read-out: Apolipoprotein A-V (APOA5) gene, APOA5 (gene 116519); assay: LTEA_HepaRG_APOA5: Life Technologies and Expression Analysis (LTEA) Assay for Apolipoprotein A-V (APOA5) gene using HepaRG (AID 2283474)
Method in brief: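 Differentiated human HepaRG cells were exposed in duplicate for 48 h to eight half-log concentrations from 100 uM in 0.5% DMSO. APOA5 mRNA was quantified by TaqMan qRT-PCR, normalized to ACTB, GAPDH and POLR2A, and fitted bidirectionally against DMSO.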

[5] = read-out: Apoptosis regulator Bcl-2 (Homo sapiens) (UniProt P10415); assay: LTEA_HepaRG_BCL2: Life Technologies and Expression Analysis (LTEA) Assay for Bcl-2 gene using HepaRG (AID 2283475)
Method in brief: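 HepaRG, plated 48 h then switched to serum-free induction medium; dosed 48 h, 8 conc. (max 100 uM, half-log steps), duplicate, 0.5% DMSO. Lysis in RLT, RNA isolated, TaqMan qRT-PCR for BCL2; ACTB/GAPDH/POLR2A normalisation; bidirectional fit vs DMSO.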

[6] = read-out: Bcl-2 (BID) gene, BID (gene 637); assay: LTEA_HepaRG_BID: Life Technologies and Expression Analysis (LTEA) Assay for Bcl-2 (BID) gene using HepaRG (AID 2283476)
Method in brief: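 Transcript levels of BID, measured by qRT-PCR and normalized to three housekeeping genes, were fitted bidirectionally against DMSO controls. Cells were HepaRG, dosed 48 h at up to 100 uM.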

[7] = read-out: Caspase-3 (Homo sapiens) (UniProt P42574); assay: LTEA_HepaRG_CASP3: Life Technologies and Expression Analysis (LTEA) Assay for cysteine-aspartic acid protease (CASP3) using HepaRG (AID 2283477)
Method in brief: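 Differentiated human HepaRG cells in serum-free induction medium were exposed 48 h to 8-point half-log concentrations from 100 uM (0.5% DMSO vehicle). CASP3 mRNA was measured by qRT-PCR, normalised to ACTB, GAPDH and POLR2A, with bidirectional fitting against DMSO.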

[8] = read-out: Cytochrome P450 (CYP24A1), CYP24A1 (gene 1591); assay: LTEA_HepaRG_CYP24A1: Life Technologies and Expression Analysis (LTEA) Assay for Cytochrome P450 (CYP24A1) using HepaRG (AID 2283478)
Method in brief: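 Differentiated HepaRG cells, pre-cultured 48 h, were exposed in duplicate for 48 h in serum-free induction medium to 8 half-log concentrations (top 100 uM, 0.5% DMSO). CYP24A1 mRNA was quantified by TaqMan qRT-PCR, normalized to ACTB/GAPDH/POLR2A, fitted bidirectionally versus DMSO.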

[9] = read-out: Cytochrome P450 (CYP1A2), CYP1A2 (gene 1544); assay: LTEA_HepaRG_CYP1A2: Life Technologies and Expression Analysis (LTEA) Assay for Cytochrome P450 (CYP1A2) using HepaRG (AID 2283479)
Method in brief: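 Differentiated human HepaRG cells in serum-free induction medium were exposed in duplicate for 48 h to 8-point half-log concentrations up to 100 uM in 0.5% DMSO. CYP1A2 mRNA measured by qRT-PCR, normalized to ACTB, GAPDH, POLR2A; bidirectional fit vs DMSO.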

[10] = read-out: cysteine-aspartic acid protease (CASP8), CASP8 (gene 841); assay: LTEA_HepaRG_CASP8: Life Technologies and Expression Analysis (LTEA) Assay for cysteine-aspartic acid protease (CASP8) using HepaRG (AID 2283480)
Method in brief: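 HepaRG, 48 h exposure, duplicate wells; 8 conc, half-log from 100 uM, 0.5% DMSO. Serum-free induction medium. CASP8 mRNA by TaqMan qRT-PCR, norm. ACTB/GAPDH/POLR2A; gain/loss fitted vs DMSO.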

[11] = read-out: Cytochrome P450 (CYP2B6), CYP2B6 (gene 1555); assay: LTEA_HepaRG_CYP2B6: Life Technologies and Expression Analysis (LTEA) Assay for Cytochrome P450 (CYP2B6) using HepaRG (AID 2283481)
Method in brief: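 Differentiated HepaRG cells, serum-free induction medium, exposed 48 h in duplicate to 8-point half-log concentrations from 100 uM in 0.5% DMSO. CYP2B6 mRNA by qRT-PCR, normalized to ACTB, GAPDH, POLR2A; bidirectional fit versus DMSO.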

[12] = read-out: Cytochrome P450 2C19 (Homo sapiens) (UniProt P33261); assay: LTEA_HepaRG_CYP2C19: Life Technologies and Expression Analysis (LTEA) Assay for CYP2C19 using HepaRG (AID 2283482)
Method in brief: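 Differentiated human HepaRG cells were exposed for 48 h in serum-free induction medium to 8 concentrations (top 100 uM, half-log steps, 0.5% DMSO). CYP2C19 mRNA was measured by qRT-PCR, normalized to ACTB/GAPDH/POLR2A, and fitted bidirectionally against DMSO.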

[13] = read-out: CYP2C8 (gene 1558); assay: LTEA_HepaRG_CYP2C8: Life Technologies and Expression Analysis (LTEA) Assay for CYP2C8 using HepaRG (AID 2283483)
Method in brief: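 CYP2C8 mRNA induction or loss, by qRT-PCR normalized to ACTB/GAPDH/POLR2A, is read in HepaRG cells after 48 h treatment. Concentrations run from 100 uM down in half-log dilutions, with 0.5% DMSO as vehicle and baseline.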

[14] = read-out: CYP2C9 (gene 1559); assay: LTEA_HepaRG_CYP2C9: Life Technologies and Expression Analysis (LTEA) Assay for CYP2C9 using HepaRG (AID 2283484)
Method in brief: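 Cells plated 48 h, switched to serum-free induction medium, then treated in duplicate for 48 h at eight concentrations (max 100 uM, 0.5% DMSO). RNA then analysed by qRT-PCR for CYP2C9; curves fitted in both directions relative to DMSO.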

[15] = read-out: CYP2E1 (gene 1571); assay: LTEA_HepaRG_CYP2E1: Life Technologies and Expression Analysis (LTEA) Assay for CYP2E1 using HepaRG (AID 2283485)
Method in brief: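 Human liver line HepaRG, plated 48 h, then serum-free induction medium + chemical x 48 h; 8-pt CRC from 100 uM, half-log, 0.5% DMSO, n=2. Readout: CYP2E1 mRNA qRT-PCR vs ACTB/GAPDH/POLR2A; bidirectional fit vs DMSO.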

[16] = read-out: CYP4A11 (gene 1579); assay: LTEA_HepaRG_CYP4A11: Life Technologies and Expression Analysis (LTEA) Assay for CYP4A11 using HepaRG (AID 2283486)
Method in brief: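 Differentiated HepaRG cells, serum-free induction medium, exposed 48 h in duplicate to 8-point half-log series from 100 uM in 0.5% DMSO. CYP4A11 mRNA measured by qRT-PCR, normalized to ACTB, GAPDH, POLR2A; bidirectional fit versus DMSO.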

[17] = read-out: DNA damage-inducible transcript 3 (DDIT3), DDIT3 (gene 1649); assay: LTEA_HepaRG_DDIT3: Life Technologies and Expression Analysis (LTEA) Assay for DNA damage-inducible transcript 3 (DDIT3) using HepaRG (AID 2283488)
Method in brief: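 HepaRG plated 48 h, switched to serum-free induction medium, dosed 48 h (100 uM top, half-log, 8 pts, 0.5% DMSO, n=2); RNA isolated; DDIT3 by qRT-PCR; bidirectional curve fit vs DMSO.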

[18] = read-out: Pro-epidermal growth factor (Homo sapiens) (UniProt P01133); assay: LTEA_HepaRG_EGF: Life Technologies and Expression Analysis (LTEA) Assay for Epidermal growth factor (EGF) using HepaRG (AID 2283489)
Method in brief: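 Differentiated human HepaRG cells, plated 48 h then switched to serum-free induction medium, were exposed for 48 h to test chemicals (8-point half-log series, top 100 uM, 0.5% DMSO). EGF mRNA was quantified by qRT-PCR, normalized to ACTB, GAPDH, POLR2A.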

[19] = read-out: Early growth response protein 1 (EGR1) transcription factor, EGR1 (gene 1958); assay: LTEA_HepaRG_EGR1: Life Technologies and Expression Analysis (LTEA) Assay for Early growth response protein 1 (EGR1) transcription factor using HepaRG (AID 2283490)
Method in brief: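 Read-out is EGR1 mRNA level by qRT-PCR, normalized to three housekeeping genes and analysed for gain or loss of signal against 0.5% DMSO. Source cells: human HepaRG, treated 48 h at up to 100 uM in half-log dilutions.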

[20] = read-out: Cytochrome P450 3A4 (Homo sapiens) (UniProt P08684); assay: LTEA_HepaRG_CYP3A4: Life Technologies and Expression Analysis (LTEA) Assay for CYP3A4 using HepaRG (AID 2283487)
Method in brief: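 Differentiated HepaRG cells, plated 48 h, then dosed 48 h in serum-free induction medium with 0.5% DMSO, 8 half-log concentrations up to 100 uM, duplicate. CYP3A4 mRNA by qRT-PCR, normalized to ACTB/GAPDH/POLR2A; bidirectional fit versus DMSO.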

Measured: AC50

Chain of Cytochrome P450 2C19 (Homo sapiens) (P33261 whole entry, looked up): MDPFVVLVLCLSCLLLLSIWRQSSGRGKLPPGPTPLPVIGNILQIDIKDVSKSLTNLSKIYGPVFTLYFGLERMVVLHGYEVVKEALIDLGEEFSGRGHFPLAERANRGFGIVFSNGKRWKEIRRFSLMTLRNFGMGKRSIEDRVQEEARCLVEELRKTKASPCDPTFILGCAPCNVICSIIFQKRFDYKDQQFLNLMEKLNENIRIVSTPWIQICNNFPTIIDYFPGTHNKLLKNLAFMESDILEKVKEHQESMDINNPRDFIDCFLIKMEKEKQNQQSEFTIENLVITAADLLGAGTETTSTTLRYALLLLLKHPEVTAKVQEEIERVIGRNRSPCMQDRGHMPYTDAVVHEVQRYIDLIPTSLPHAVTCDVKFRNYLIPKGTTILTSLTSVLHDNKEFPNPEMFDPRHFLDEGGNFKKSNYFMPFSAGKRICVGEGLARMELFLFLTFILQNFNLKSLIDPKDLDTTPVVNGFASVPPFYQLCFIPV
Chain of Cytochrome P450 3A4 (Homo sapiens) (P08684 whole entry, looked up): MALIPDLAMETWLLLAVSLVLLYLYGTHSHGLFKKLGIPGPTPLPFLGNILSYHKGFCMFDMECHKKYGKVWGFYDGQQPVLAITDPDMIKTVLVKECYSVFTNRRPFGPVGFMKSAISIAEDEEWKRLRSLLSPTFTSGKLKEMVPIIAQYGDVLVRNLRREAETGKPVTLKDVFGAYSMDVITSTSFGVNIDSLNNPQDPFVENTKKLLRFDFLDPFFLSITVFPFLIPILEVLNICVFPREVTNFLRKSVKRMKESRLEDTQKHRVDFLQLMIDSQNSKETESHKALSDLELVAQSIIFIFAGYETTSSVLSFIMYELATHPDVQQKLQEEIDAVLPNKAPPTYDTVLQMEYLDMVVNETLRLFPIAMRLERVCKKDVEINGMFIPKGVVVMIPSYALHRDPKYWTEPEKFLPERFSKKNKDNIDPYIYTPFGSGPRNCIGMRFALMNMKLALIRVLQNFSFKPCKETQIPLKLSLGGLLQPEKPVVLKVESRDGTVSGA
Chain of Caspase-3 (Homo sapiens) (P42574 whole entry, looked up): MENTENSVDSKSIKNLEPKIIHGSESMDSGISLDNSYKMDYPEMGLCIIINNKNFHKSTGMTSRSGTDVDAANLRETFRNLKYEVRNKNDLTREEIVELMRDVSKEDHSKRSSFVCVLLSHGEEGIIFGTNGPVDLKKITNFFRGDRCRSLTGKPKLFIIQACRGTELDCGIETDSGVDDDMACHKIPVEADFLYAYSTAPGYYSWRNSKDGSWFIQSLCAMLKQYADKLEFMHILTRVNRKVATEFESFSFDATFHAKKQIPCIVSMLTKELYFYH
Chain of Apoptosis regulator Bcl-2 (Homo sapiens) (P10415 whole entry, looked up): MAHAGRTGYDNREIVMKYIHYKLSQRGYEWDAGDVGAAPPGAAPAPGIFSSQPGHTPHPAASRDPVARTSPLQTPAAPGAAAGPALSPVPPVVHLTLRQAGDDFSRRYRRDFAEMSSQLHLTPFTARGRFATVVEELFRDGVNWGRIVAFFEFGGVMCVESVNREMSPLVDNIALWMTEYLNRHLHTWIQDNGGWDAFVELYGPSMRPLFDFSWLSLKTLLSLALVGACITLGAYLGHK

CC(C)Oc1cccc(NC(=O)c2ccccc2C(F)(F)F)c1
active: [9] 80 µM | [11] 33 µM | [12] 40.2 µM | [13] 50 µM | [15] 84.4 µM
not listed: [20]
inactive: all other assays above

CCNC(=O)NC(=O)C(C#N)=NOC
active: [2] 75.6 µM | [6] 0.234 µM | [11] 3.37 µM | [15] 50 µM | [17] 11.6 µM
not listed: [18]
inactive: all other assays above

CCOC(=O)C(C)OC(=O)c1cc(Oc2ccc(C(F)(F)F)cc2Cl)ccc1[N+](=O)[O-] (centres undefined)
active: [2] 50 µM | [11] 11.5 µM | [12] 12.9 µM | [13] 12.8 µM | [15] 36.6 µM | [16] 0.598 µM | [20] 4.78 µM | [19] 18.7 µM
inactive: all other assays above

COCC(=O)N(c1c(C)cccc1C)C(C)C(=O)OC (centres undefined)
active: [11] 1.23 µM | [12] 3.91 µM | [15] 50 µM
not listed: [20]
inactive: all other assays above

CC(C)=CC1C(C(=O)OCc2coc(Cc3ccccc3)c2)C1(C)C (centres undefined)
active: [11] 20.1 µM | [12] 15.5 µM | [15] 39.1 µM | [16] 50 µM
not listed: [20]
inactive: all other assays above

O=C(Nc1ccccc1-c1ccc(Cl)cc1)c1cccnc1Cl
active: [2] 52.5 µM | [11] 1.62 µM | [15] 52.5 µM
not listed: [20]
inactive: all other assays above

O=c1n(Cl)c(=O)n(Cl)c(=O)n1Cl
active: [9] 50 µM
not listed: [18]
inactive: all other assays above
